Hit rate of the full screen: of about 48,000 compounds, about 13,000 (27%) showed an effect of 50% or more. Some of the results follow.

The assay concerns Wolbachia pipientis. The assay can be described thus: Anti-Wolbachia Cell-Based Screen. It counts as functional. Further details: scale not given: in the data most compounds retested in dose-response had high values. To be noted: 5 µM.
With `Cn1nccc1-c1ncc2c(c1C(=O)O)CCN(Cc1ccccc1)C2.O=C(O)C(F)(F)F.O=C(O)C(F)(F)F.O=C(O)C(F)(F)F`, the “Percent Effect” value is reported as -10.76%.

Regarding `C[C@@H](NC(=O)c1cccn1C)c1c(-c2ccc(Cl)cc2)noc1C(=O)O`, the “Percent Effect” value is recorded as 1.666%.

Regarding `C=C(C)COCCNC(=O)N1CCc2c(cccc2OC)C1`, the “Percent Effect” value is on record as -14.6%.

On to `CN1CCC(N(C)C(=O)c2cnc3c(cnn3C3CCCC3)c2)CC1`, for which the “Percent Effect” value is reported as 105.6%.

For `COc1cc(F)ccc1NC(=O)NC(C)C(=O)NC(C)(C)C` (stereo not given), the “Percent Effect” value was determined as -5.015%.

For the compound `Cn1ccc(C(=O)NC2CCC23CCN(C(=O)C2CCOCC2)CC3)c1` (stereo not given), the “Percent Effect” value is reported as -10.05%.

On to `O=C(O)C(F)(F)F.O=C(c1ccccc1)N1CCO[C@@H]2CN(c3ncccn3)C[C@@H]2C1`, for which the “Percent Effect” value is 5.105%.

With `Cc1ccc(N2CCCc3sc(C(=O)NCc4ccncc4)nc32)nn1`, the “Percent Effect” value is given as -3.066%.

Take `COCCn1ccc2c(cnc3nc(SC)nn32)c1=O`: the “Percent Effect” value is 167%.

As for `CCCN1CCCC1c1ccc(C(=O)N2CCOCC2)s1` (stereo not given), the “Percent Effect” value is listed as -8.147%.

Turning to `CCOc1cc(NC(=O)N2CCC(c3nnc[nH]3)CC2)ccc1C`, the “Percent Effect” value is reported as 11.09%.

Consider `CC(=O)N1N=C(c2ccco2)OC1C(=O)NCCc1ccc(O)cc1` (stereo not given), for which the “Percent Effect” value is 112.2%.

For `COc1ccc2c(c1)CN(c1cc(N3CCCC3CO)ncn1)CC2` (stereo not given), the “Percent Effect” value is reported as -11.42%.

As to `Cc1cc(C(=O)N2CCCC(c3noc(C)n3)C2)[nH]n1` (stereo not given), the “Percent Effect” value is -10.2%.

As to `CN(Cc1ccco1)Cc1cncc2c1CCN(S(C)(=O)=O)C2.Cl.Cl`, the “Percent Effect” value was 114%.

As to `CCC(=O)N(C)CC(=O)Nc1ccc(Br)cn1`, the “Percent Effect” value is given as -3.099%.

`CN(C)CCOCC1CN(Cc2ccncc2)Cc2nnn(C)c21.O=C(O)C(F)(F)F.O=C(O)C(F)(F)F.O=C(O)C(F)(F)F` (stereo not given): the “Percent Effect” value turned out to be 96.02%.

`CCN(CC)C(=O)c1cc(C2(C)CCN(C(C)=O)CC2)nc(C)n1`: the “Percent Effect” value turned out to be 112.9%.

In the case of `CC(OCC(F)(F)F)C(=O)N1CCCCC1` (stereo not given), the “Percent Effect” value was -2.646%.

In the case of `NC(=O)c1cccc(CCNCc2cnc(-c3cccs3)s2)c1`, the “Percent Effect” value is -4.854%.

In the case of `COc1ccc(-c2noc(CCC(=O)N3CCOCC3(C)C)n2)cc1`, the “Percent Effect” value was found to be 3.097%.

Take `NC(=O)CCNC(=O)NCC1(c2ccccc2Cl)CCC1`: the “Percent Effect” value is -8.555%.

As to `Cc1nc(CNC(=O)NC2CCN(c3ncccc3Cl)C2)oc1C` (stereo not given), the “Percent Effect” value is reported as -13.94%.

Turning to `c1cncc(NCCNC2CSCCSC2)c1`, the “Percent Effect” value amounted to 16.15%.

As to `CN1CCN(C(=O)C2CCCc3[nH]ncc32)CC1` (stereo not given), the “Percent Effect” value was -8.316%.

Take `CCN1CC2(CCCCN2C(=O)c2ccn(C)n2)CC1=O` (stereo not given): the “Percent Effect” value is given as -5.146%.

As to `COCC1CCN(C(=O)c2cccc(S(=O)(=O)NCC3(C)COC3)c2)C1` (stereo not given), the “Percent Effect” value is listed as -10.59%.

For `O=S1(=O)CCC(N2CCN(c3cc(C(F)(F)F)ccn3)CC2)C1` (stereo not given), the “Percent Effect” value is 0.5225%.

In the case of `Cc1nc(NC(=O)c2c(-n3cnnn3)sc3c2CCCC3)sc1C`, the “Percent Effect” value stood at 119.6%.

Consider `Cn1cc(C(=O)CC2CCCN2C(=O)c2n[nH]c3ccccc23)cn1` (stereo not given), for which the “Percent Effect” value is listed as -3.127%.

`O=C(CCn1c(=O)oc2ccccc21)NCC(O)c1ccc(Cl)cc1` (stereo not given): the “Percent Effect” value worked out at 131.9%.

For the compound `Cc1cc(C)cc(CCC(=O)NC(C)c2nnn[nH]2)c1` (stereo not given), the “Percent Effect” value worked out at -2.993%.

As to `Cc1cncnc1C1CCN(CCO)CC1`, the “Percent Effect” value was determined as 125.7%.

With `CCc1nc(C)c(C2CC(=O)Nc3c2c(-c2cccnc2)nn3C)[nH]1` (stereo not given), the “Percent Effect” value is on record as 10.2%.

Take `Cc1noc(C)c1CN1C[C@@H](NC(=O)N(C)C)[C@H](C(C)C)C1`: the “Percent Effect” value is recorded as -17.12%.

With `O=C(Nc1ccc(-c2cscn2)cc1)C1CCCN(Cc2ccon2)C1` (stereo not given), the “Percent Effect” value is reported as -5.748%.

As for `CCOC(=O)N1CC(=O)N(Cc2ccc(OC)cc2)CC(O)C1` (stereo not given), the “Percent Effect” value is given as 85.47%.

Turning to `F[C@@H]1CN(CC2CC2)C[C@@H]1OCc1nc2ccc(C(F)(F)F)cc2[nH]1`, the “Percent Effect” value is recorded as -10.92%.

With `CC(C)c1noc([C@@H]2Cc3[nH]cnc3CN2C(=O)Nc2ccccc2)n1`, the “Percent Effect” value is listed as 2.136%.

Take `CCN(CC)C(=O)CCNC(=O)N(C)Cc1ccc(SC)c(OC)c1`: the “Percent Effect” value is 28.83%.

For the compound `CCOc1ccc(Cl)cc1C(C(=O)O)N1CCCC1` (stereo not given), the “Percent Effect” value was -26.77%.

Consider `O=C(O)C(F)(F)F.O=C(O)C(F)(F)F.c1ccc(N2CC[C@H](OCC3CC3)[C@@H]2Cc2cccnc2)nc1`, for which the “Percent Effect” value is listed as 102.1%.

Take `CC(Cn1cccn1)NC(=O)NCc1ccc(S(C)(=O)=O)cc1` (stereo not given): the “Percent Effect” value stood at 102.2%.

For `Cc1nn(C)c2nc(NC3CCNCC3)sc12`, the “Percent Effect” value is recorded as 10.32%.

In the case of `COc1ccccc1OC1CN(Cc2ccc(C(=O)O)cc2)C1`, the “Percent Effect” value is -24.62%.

Consider `Cc1cc(Br)ccc1NCC(=O)Nc1cc(C(C)(C)C)no1`, for which the “Percent Effect” value stood at -8.877%.

Take `COc1ccc(OC2CCN(C(=O)C3CCCN(C)C3)CC2)cc1` (stereo not given): the “Percent Effect” value was 0.8407%.

As for `O=C1NCCO[C@H]2CN(C(=O)Cc3cccs3)CC[C@@H]12`, the “Percent Effect” value is -57.9%.

With `CCN(CC)C(=O)NCCc1ccn(-c2ccccc2)n1`, the “Percent Effect” value turned out to be 134.9%.

With `CN(Cc1ccsc1)C(=O)c1cccc(S(=O)(=O)NCC2CCCO2)c1` (stereo not given), the “Percent Effect” value came to 104.2%.

`Cc1ccc(C(=O)NCCC(C)C)cc1NS(C)(=O)=O`: the “Percent Effect” value was -0.7863%.

For the compound `CCN1CCCC1CNC(=O)CCc1cccs1` (stereo not given), the “Percent Effect” value is listed as -0.4602%.

As for `CCc1n[nH]c(C2CN(Cc3nc(C4CC4)no3)CCO2)n1` (stereo not given), the “Percent Effect” value is 14.51%.

For the compound `C[C@@H](O)CNc1c(NCc2ccco2)c(=O)c1=O`, the “Percent Effect” value is reported as 100.7%.

`O=C(c1ccc(Cl)s1)N1CCC2(COc3ncccc3S(=O)(=O)N2)C1` (stereo not given): the “Percent Effect” value was 106.8%.

`CC(=O)NCCNCC1(O)CCCN(CCC2CCCCC2)C1=O` (stereo not given): the “Percent Effect” value turned out to be -25.88%.

Regarding `N#Cc1ccc(C(=O)N2C[C@@H](CN3CCCC3)C[C@H](CO)C2)cc1`, the “Percent Effect” value is reported as 5.863%.

Take `Cn1c(N)nnc1SC1CCCN(c2ccccc2F)C1=O` (stereo not given): the “Percent Effect” value is given as -7.514%.

Consider `O=C(O)c1cc(-c2cccs2)nc2c(Cl)cnn12`, for which the “Percent Effect” value is listed as 80.97%.

`CCOC(=O)[C@@H]1[C@@H](OC)C(=O)N(C)C12CCN(C(=O)C(CC)CC)CC2`: the “Percent Effect” value came to 108.6%.

As to `CCn1ccnc1CN1C[C@@H](NC(=O)C2CC2)[C@H](c2ccc(C)cc2)C1`, the “Percent Effect” value is on record as -6.865%.

Turning to `Cn1c(=O)c2c(n3ncnc13)NC(=O)CC2c1cccc(F)c1` (stereo not given), the “Percent Effect” value was determined as 120.7%.

Turning to `CCOCC1CN(S(C)(=O)=O)Cc2cnn(C)c21` (stereo not given), the “Percent Effect” value was -13.89%.

As for `O=C(O)C(F)(F)F.O=S(=O)(C1CC1)N1CCCn2cnc(COc3cccnc3)c2C1`, the “Percent Effect” value came to 121.6%.

Consider `Cc1nc(C)n(C2CCCN(C(=O)c3cccc4cn[nH]c34)C2)n1` (stereo not given), for which the “Percent Effect” value is listed as 1.609%.

Consider `c1ncc2c(n1)CN(CC1CCCCO1)CC2` (stereo not given), for which the “Percent Effect” value was -13.48%.

`CN(Cc1ccco1)Cc1ccccc1CNC(=O)c1c[nH]nn1`: the “Percent Effect” value was 2.895%.

As for `CCCS(=O)(=O)NCCc1ncc(CC)s1`, the “Percent Effect” value was 98.37%.

For the compound `COCCNC(=O)Nc1ccc(-n2cncn2)c(F)c1`, the “Percent Effect” value is -15.63%.

For the compound `COc1ccc2c(c1)CN(Cc1nc3c(cnn3C)c(=O)[nH]1)CC2`, the “Percent Effect” value is -2.019%.

On to `O=C(NCCc1cccc(Cl)c1)C1CCOCC1`, for which the “Percent Effect” value is listed as 2.096%.

Take `CNc1ncc(CN(C)C(=O)c2ccc(C3CCCO3)s2)cn1` (stereo not given): the “Percent Effect” value was found to be -2.521%.

Take `O=C(CC1CC1)N1CCC2(CC1)CN(c1cccnc1)C(=O)CO2.O=C(O)C(F)(F)F`: the “Percent Effect” value was 86.93%.

Regarding `COc1cccc(NC(=O)NCc2cnn(C)c2)c1`, the “Percent Effect” value was determined as 90.55%.

Turning to `Cc1ccc(C(=O)N2CCO[C@H]3[C@@H](OCc4ccccn4)CC[C@@H]32)o1.O=C(O)C(F)(F)F`, the “Percent Effect” value is reported as -5.404%.

`O=C(CN1CCCC1c1nc(-c2ccccn2)no1)N1CCOCC1` (stereo not given): the “Percent Effect” value is listed as -3.547%.

Turning to `Cc1nc(C(C)C)cc(N2CCC3(CCC(=O)N(CC4CC4)C3)CC2)n1`, the “Percent Effect” value is recorded as 0.1735%.

Take `COCCN(CCN(C)C)C(=O)NC1CC1`: the “Percent Effect” value is given as -6.538%.

As to `COc1ccccc1OC1(C(=O)O)CCN(c2nc(C)cnc2C)CC1`, the “Percent Effect” value is listed as -31.32%.

Turning to `CNC(=O)c1csc(-c2cccnc2)n1`, the “Percent Effect” value is recorded as 130%.

Consider `CSc1ccc2cc(CN(C)CCCN(C)C)c(=O)[nH]c2c1`, for which the “Percent Effect” value is reported as -7.905%.

Take `Cc1cc(CNC(=O)CC2CN(C(=O)OC(C)(C)C)C2)ccc1F`: the “Percent Effect” value was found to be -41.83%.

Take `CN1CCC(CNC(=O)c2ccc3cccc(Cl)c3n2)C1` (stereo not given): the “Percent Effect” value was 16.58%.

Turning to `O=C(NCCN1CCNC1=O)c1cnc(-c2cccnc2)nc1`, the “Percent Effect” value was found to be 91.56%.

Turning to `CN(C)C(=O)N1CCc2onc(C(=O)Nc3cccnc3)c2C1.O=C(O)C(F)(F)F`, the “Percent Effect” value is given as -32.01%.

For `Cc1ccc(CN2CCOCC3(C2)CN(c2ccc(C)s2)C(=O)CO3)o1.O=C(O)C(F)(F)F` (stereo not given), the “Percent Effect” value is reported as 3.651%.

Consider `CC(=O)N1CCN(c2nc(C(F)(F)F)nc3sc(C)c(C)c23)CC1`, for which the “Percent Effect” value is listed as 10.88%.

Turning to `CC(C)(CNC(=O)Nc1ccc(S(=O)(=O)C(F)F)cc1)N1CCOCC1`, the “Percent Effect” value is on record as 14.64%.

Consider `O=C(CCN1CCCCCC1c1ccco1)N1CCOCC1` (stereo not given), for which the “Percent Effect” value was determined as 1.206%.

For `NC(=O)C1CCCN1Cc1cccc(NC(=O)c2ccsc2)c1` (stereo not given), the “Percent Effect” value was 23.54%.

For `CC(C)CC1SCC(=O)Nc2c1cnn2C(C)C` (stereo not given), the “Percent Effect” value worked out at 1.479%.

On to `CC(C)(C)c1nnc(CN2CCN(S(C)(=O)=O)CC2)o1`, for which the “Percent Effect” value is on record as 12.09%.

In the case of `CS(=O)(=O)NC[C@]12COC[C@H]1CN(C(=O)CC1CCCC1)C2`, the “Percent Effect” value stood at 102.4%.

`Cc1ccccc1CS(=O)(=O)CC(=O)NC1CCCCNC1=O` (stereo not given): the “Percent Effect” value amounted to 5.447%.

As to `CCn1nc(C)c(CN(CCOC)C(=O)c2cnc(C)nc2O)c1C`, the “Percent Effect” value is -5.757%.
